Measurements taken from PubChem BioAssay AID686978 (National Center for Advancing Translational Sciences (NCATS), 2013).
Screen size: about 420,000 compounds; about 64,000 (15%) were called active. Not shown: some 27% with an inconclusive outcome. The call rests on the fitted dose curve; in most records, active means well fitted inhibition curve with a large enough effect; inconclusive means small, poorly fitted or top-dose-only effect; inactive means flat fitted curve, though single readings scatter. A selection follows. Where a call stands in place of a potency, no number is given.

Assay: qHTS for Inhibitors of human tyrosyl-DNA phosphodiesterase 1 (TDP1): qHTS in cells in absence of CPT; further: nearly all actives have a fitted effect of over 55% in size
Conditions: DT40 Tdp1-/- hTDP1 cells, no CPT, ATP luminescence, 48 h; activity change, negative = growth inhibition: at 46.2 µM (top of the series)
Summary of the method: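 Luminescent ATP content (CellTiter-Glo) served as the growth readout. Knockout chicken DT40 cells expressing human TDP1 were exposed to compounds without camptothecin for a minimum 48 hr at 37 °C.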
Potency means the concentration at half of the fitted maximal effect.

Row | Structure (SMILES) | Potency
1 | Cn1nnnc1SCc1cc(=O)[nH]c2ccccc12 | inactive
2 | Cc1ccccc1OCc1nc2c3cnn(-c4ccccc4F)c3ncn2n1 | inactive
3 | CCNC(=O)NNC(=O)C1CC(c2cccs2)=NO1 (stereo not given) | inactive
4 | COC(C)(C)[C@]12CC(O)(C(C)C)ON1[C@H]1CCCCC1N2O (stereo not given in full) | inactive
5 | C[N+](C)(C)CCCCCNCC12CC3CC(CC(C3)C1)C2 | inactive
6 | O=C(C1CCN(S(=O)(=O)c2cnc[nH]2)CC1)N1CCN(Cc2ccc3c(c2)OCO3)CC1 | 20.6 µM (active)
7 | Cc1ccc(CC(=O)Nc2cccc(C#N)c2)cc1 | inactive
8 | CCC(=O)N1CCC(C)(C(=O)Nc2cc(OC)c(OC)c(OC)c2)C1 (stereo not given) | inactive
9 | CCOCCC(=O)Nc1ccc2c(c1)c(=O)n(C)n2-c1ccc2ccccc2c1 | 5.8 µM (active)
10 | CCCN(CCC)C(=S)Nc1cc(C(=O)OC)ccc1C(=O)OC | 18.4 µM (active)
11 | COc1ccc(NC(=O)/C(N=Nc2cccc(S(=O)(=O)Nc3ccc(SC(F)F)cc3)c2)=C(\C)O)cc1 | inactive
12 | COc1ccc(N2CCN(C(=O)CSCc3nc(-c4ccccc4Cl)oc3C)CC2)cc1 | 16.4 µM (active)
13 | COc1cc(OC)cc(C(=O)NCC(=O)OCc2csc(-c3ccccc3)n2)c1 | 23.1 µM (active)
14 | Cc1ccc(C(=O)N/C(=C\c2cn(C)c3ccccc23)C(=O)N2CCN(C)CC2)cc1 | inactive
15 | Cc1ccc(N2CCN(C3=NC(=O)/C(=C\c4cccs4)S3)CC2)cc1 | inactive
16 | CCCCNC(=O)CSc1nnc(-c2ccco2)n1C | inactive
17 | Cc1ccn(-c2cccc(-n3ccc(C)n3)n2)n1 | inactive
18 | O=C(CS(=O)(=O)c1ccccc1)Nc1ccc(S(=O)(=O)Nc2ccccn2)cc1 | inactive
19 | CC(=O)N(CN1C(=O)C2CC=CCC2C1=O)c1cccc(Cl)c1 (stereo not given) | inactive
20 | Cc1cc(C(=O)CC#N)c(C)n1CC(F)(F)F | inactive
21 | CN1C(=O)CC(c2ccccc2)C1=O (stereo not given) | inactive
22 | NC(=O)CSc1nc2c(oc3ccccc32)c(=O)n1Cc1ccccc1 | inactive
23 | CC(C)Oc1ccc(NC(=O)c2cc3ccccc3o2)cc1 | inactive
24 | Cn1cnc(C(F)(F)F)c1-c1ccc([N+](=O)[O-])cc1 | inactive
25 | CCCCCCNCCn1cnc2c(N)ncnc21 | inactive

Row | Structure (SMILES) | Potency
26 | CCOc1ccc(NC(=O)N2CCN(CC)CC2)cc1 | inactive
27 | CCOC(=O)N(Cc1ccccc1)C1CC1 | inactive
28 | Cc1cc(OC(C)C(=O)Nc2ccc(S(=O)(=O)Nc3onc(C)c3C)cc2)cc(C)c1Cl (stereo not given) | inactive
29 | COc1ccccc1OCC(O)CN1CCOCC1 (stereo not given) | inactive
30 | Cc1nnc(NC(=O)c2ccc3nccnc3c2)s1 | inactive
31 | O=C(CN1CCN(CC(=O)Nc2ccc3c(c2)OCO3)CC1)Nc1ccc(F)cc1 | inactive
32 | CCCCn1c(N)c(N(CCC(C)C)C(=O)COC(=O)c2cccnc2OCC)c(=O)[nH]c1=O | inactive
33 | O=C(NC1CCN(C(=S)Nc2ccc(Cl)cc2)CC1)C1CCCCC1 | inactive
34 | O=C(Nc1ccon1)c1cccc(Cl)c1 | inactive
35 | O=C1CSC(c2ccc(Cl)cc2)N1 (stereo not given) | inactive
36 | Cc1ccccc1NC(=O)CN1C(=O)N/C(=C\c2cccn2-c2cccc(C(=O)O)c2)C1=O | inactive
37 | COc1ccc(C(=O)CSc2nnc(-c3ccco3)o2)cc1 | inactive
38 | CCCn1nc(Oc2nc(NC(C)C)nc(N(C)C)n2)ccc1=O | inactive
39 | CCc1nc2cc(C(=O)NCC3CCS(=O)(=O)C3)cc(NC(=O)c3ccccc3OC)c2n1C (stereo not given) | inactive
40 | O=C(O)C1C2C=CC(C2)C1C(=O)NCc1ccccc1 (stereo not given) | inactive
41 | NC(=O)c1ncc(C(F)(F)F)cc1Oc1ccc(F)cc1 | inactive
42 | Cc1ccc(OCC(=O)Nc2cccc3c2CCCC3)cc1C | inactive
43 | O=C(CS(=O)(=O)Cc1ccccc1)Nc1cccnc1 | inactive
44 | CCCOC(=O)c1ccc(N2C(=O)c3ccccc3C2=O)cc1 | inactive
45 | NC(=O)C1CCN(C(=O)c2cc(S(=O)(=O)N3CCN(c4ccccc4)CC3)ccc2Cl)CC1 | 6.51 µM (active)
46 | COc1ccccc1/C=C1\SC(=O)N(CCC(=O)N(C)C2CCS(=O)(=O)C2)C1=O (stereo not given) | inactive
47 | Cc1ccc(C(=O)OCC(=O)NC(=O)Cc2ccccc2)c(O)c1 | inactive
48 | Cc1ccc(S(=O)(=O)N2CCC(C(=O)N3CCCCCCC3)CC2)cc1 | 20.6 µM (active)
49 | CC(C)C1C2=C(CC(C)(C)CC2=O)ON1c1ccccc1 (stereo not given) | 11.2 µM (active)
50 | Cc1ccc(S(=O)(=O)Nc2ccc3ncccc3c2)cc1 | 9.2 µM (active)

Row | Structure (SMILES) | Potency
51 | CCOc1cc(/C=N/NC(=O)c2cccc(S(=O)(=O)N3CCOCC3)c2)ccc1OCC(=O)N(C)C | inactive
52 | CN1OC[C@@H]2CN(C(=O)C(C)(C)C)[C@H](c3ccc(-n4ccnc4)cc3)C[C@@H]21 | inactive
53 | CC(=O)Nc1ccc(NC(=O)CSc2nnc(C3CC3)n2-c2ccccc2)cc1 | inactive
54 | FC(F)Oc1ccccc1C1CC(c2ccc(Br)s2)Nc2ncnn21 (stereo not given) | 16.4 µM (active)
55 | Cc1ccc2c(c1)N(C(=O)Nc1ccc(Br)cc1F)CCO2 | inactive
56 | CCOc1ccc(-n2c(SC(C)C(=O)OC)nc3c(c2=O)SCC3)cc1 (stereo not given) | inactive
57 | CC(=O)Nc1cccc([N+](=O)[O-])c1 | inactive
58 | CSCC[C@H](NC(=O)NC1CCCC1)C(=O)O | inactive
59 | O=C(Nc1cccc(Br)c1)C1CC(=O)N(C2CCCC2)C1 (stereo not given) | inactive
60 | COc1ccc(OC)c(NC(=O)C2CCN(S(=O)(=O)c3ccc(C)cc3)CC2)c1 | inactive
61 | Cc1cc(CO)nn1-c1ccc([N+](=O)[O-])cc1 | inactive
62 | O=C(CSC1=NCCS1)Nc1nc(-c2ccccc2)cs1 | inactive
63 | COc1ccc(N(CC(=O)Nc2ccc(F)c(F)c2)S(=O)(=O)c2c(C)[nH]c(=O)[nH]c2=O)cc1 | inactive
64 | CSC1=NN(c2ccccc2)CN(c2ccccc2)N1C | inactive
65 | COc1cccc(C(=O)N(Cc2cccc(Cl)c2)Cc2ccco2)c1 | 14.6 µM (active)
66 | Cc1cccc(CNC(=O)c2cnn(-c3nccc(-c4ccccc4F)n3)c2C2CC2)n1 | inactive
67 | O=c1[nH]c(NCCO)nnc1Cc1ccc(Cl)cc1 | inactive
68 | Cc1ccc2nc(COc3cccc(NC(=O)Nc4ccc(C)c(Cl)c4)c3)cc(=O)n2c1 | inactive
69 | COc1ccc2cc(S(=O)(=O)Nc3ccccn3)ccc2c1 | inactive
70 | CCCC(=O)Nc1c(O)c2ccccc2[nH]c1=O | inactive
71 | Cc1ccc(C(=O)Cn2cc([N+](=O)[O-])nc2C)cc1 | inactive
72 | CCCOc1ccc(Cc2c(O)nc(N)[nH]c2=O)cc1C | inactive
73 | COc1ccc(Nc2ncc(C(=O)Nc3cc(C)ccc3OC)c3ccccc23)cc1 | 23.1 µM (active)
74 | COCCNC(=O)c1cc(-c2cccc(Cl)c2)on1 | inactive
75 | COc1cc(NC(=O)c2cc(-c3ccc(F)cc3OC(C)C)n[nH]2)cc(OC)c1OC | 11.6 µM (active)

Row | Structure (SMILES) | Potency
76 | O=C(Nc1ccccc1Cl)c1ccccc1S(=O)(=O)c1ccccc1[N+](=O)[O-] | inactive
77 | CCOC(=O)CC(=O)CSc1nc(-c2ccccc2)cc(-c2ccc(Cl)cc2)c1C#N | inactive
78 | O=C(NCCC1=CCCCC1)c1ccc(-n2cncn2)cc1 | inactive
79 | COc1cc(C(=O)N2CCN(C)CC2)cc(OC)c1OC | inactive
80 | O=C(O)CCSc1nnc(-c2ccccc2)n1-c1ccccc1 | inactive
81 | O=C1CC(C(=O)O)NC(=S)N1 (stereo not given) | inactive
82 | O=C(NCc1ccccc1)C(=O)NCC(c1ccco1)S(=O)(=O)c1ccc(Cl)cc1 (stereo not given) | 18.4 µM (active)
83 | COC(=O)C(C)N=Cc1ccccc1 (stereo not given) | inactive
84 | Nc1c(Cl)cc(S(N)(=O)=O)cc1S(N)(=O)=O | inactive
85 | CCc1cccc(-n2nnc(-c3nsc(NC(=O)c4ccc(C)cc4)n3)c2C)c1 | 8.2 µM (active)
86 | CS(=O)(=O)Nc1cccc(C2=NN(S(=O)(=O)c3ccccc3)C(c3cccs3)C2)c1 (stereo not given) | inactive
87 | CCCOc1ccc(C2NC(=O)NC(c3ccccc3)=C2C(C)=O)cc1OCC (stereo not given) | 23.1 µM (active)
88 | CC(C)c1ccc(/C=C/C(=O)NCCCN2CCOCC2)cc1 | 20.6 µM (active)
89 | CCc1ccccc1N(C)C(=O)C1CCCN(c2ncnc3onc(-c4ccc(F)cc4)c23)C1 (stereo not given) | 11.6 µM (active)
90 | CN(C(=O)CCN1C(=O)/C(=C/c2ccccc2F)SC1=S)C1CCS(=O)(=O)C1 (stereo not given) | 23.1 µM (active)
91 | CC(=O)OCC(=O)C1(O)CCC2C3CC(C)C4=CC(=O)CCC4(C)C3C(O)CC21C (stereo not given) | inactive
92 | Cc1ccc(S(=O)(=O)N(NC2=NS(=O)(=O)c3ccccc32)C(=O)c2ccccc2)cc1 | inactive
93 | CC(=O)N1CCN(C(=O)C2(NC(=O)Nc3ccc(C)cc3)CCCCC2)CC1 | inactive
94 | NC(=O)C1CC=CCC1C(=O)OCC(Cl)=C(Cl)Cl (stereo not given) | inactive
95 | O=C(/C=C/c1ccccc1[N+](=O)[O-])NCC1CCCO1 (stereo not given) | inactive
96 | COc1ccc(C(C)NC(=O)C2CCCC2)cc1 (stereo not given) | inactive
97 | Cc1oc(CC(C)C)c(CN2CCCC2)c1C(=O)O | inactive
98 | O=C(Nc1cccc(Cl)c1)Nc1ccccc1NS(=O)(=O)c1cccs1 | inactive
99 | COc1ccc(Sc2ccc(NC(=O)c3cccc(Cl)c3)cc2C#N)cc1 | 23.1 µM (active)
100 | O=C1Nc2c(Br)cc(Br)cc2C1(O)N1CCOCC1 (stereo not given) | 3.66 µM (active)
